PubChem BioAssay (NCI)
About 83,000 compounds went through this panel and 20% of them were active in at least one assay; those are over-represented in the sample as a whole.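 Compound tested at a single concentration for 48 hours in 96-well plates; a percent growth value below 10 was scored as active.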 Values without a mark were called inactive. Calls of active or inactive are those of the source.

Legend:
Assay in all cases: NCI-60 one-dose screen, 48 h (100 = growth as untreated, 0 = no growth, -100 = all killed)
Conditions in all cases: 10 µM unless noted
NCI-H23 lung = system: NCI-H23 lung
NCI-H226 lung = system: NCI-H226 lung
NCI-H322M lung = system: NCI-H322M lung
HOP-62 NSCLC = system: HOP-62 NSCLC
NCI-H460 lung = system: NCI-H460 lung
HOP-92 NSCLC = system: HOP-92 NSCLC
NCI-H522 lung = system: NCI-H522 lung
A549/ATCC NSCLC = system: A549/ATCC NSCLC
786-0 renal = system: 786-0 renal
COLO 205 colon = system: COLO 205 colon
DU-145 prostate = system: DU-145 prostate
K-562 leukemia = system: K-562 leukemia
MALME-3M melanoma = system: MALME-3M melanoma
MDA-MB-231 breast = system: MDA-MB-231 breast
RXF 393 renal = system: RXF 393 renal
SF-268 CNS = system: SF-268 CNS
SF-295 CNS = system: SF-295 CNS
SF-539 CNS = system: SF-539 CNS
UACC-257 melanoma = system: UACC-257 melanoma
M14 melanoma = system: M14 melanoma

Cc1ccc(NC(=O)[C@]23CCC(C)(C)CC2C2=CCC4[C@@]5(C)C[C@@H](O)[C@H](O)[C@@](C)(CO)C5CC[C@@]4(C)[C@]2(C)CC3)cc1 (stereo not given in full)
growth (NCI-H23 lung): 29.5%
growth (NCI-H226 lung): 9.45% (active)
growth (NCI-H322M lung): 69.3%
growth (HOP-62 NSCLC): 47.2%
growth (NCI-H460 lung): 3.15% (active)
growth (HOP-92 NSCLC): -19.6% (active)
growth (NCI-H522 lung): 12.3%
growth (A549/ATCC NSCLC): 20.5%
growth (786-0 renal): 17.1%
growth (COLO 205 colon): -65.9% (active)
growth (DU-145 prostate): 45.6%
growth (K-562 leukemia): 11.6%
growth (MALME-3M melanoma): 49.5%
growth (MDA-MB-231 breast): -8.63% (active)
growth (RXF 393 renal): -38.6% (active)
growth (SF-268 CNS): 48.5%
growth (SF-295 CNS): 21.8%
growth (SF-539 CNS): 28.1%
growth (UACC-257 melanoma): 39.8%
growth (M14 melanoma): 38.3%

O=C(COc1ccc(NC(=O)Nc2ccccc2)cc1)N=Nc1c(O)[nH]c2ccc([N+](=O)[O-])cc12
growth (NCI-H23 lung): 10.5%
growth (NCI-H226 lung): 18.6%
growth (NCI-H322M lung): 37.7%
growth (HOP-62 NSCLC): 24.5%
growth (NCI-H460 lung): 49.1%
growth (HOP-92 NSCLC): -72.4% (active)
growth (NCI-H522 lung): -48% (active)
growth (A549/ATCC NSCLC): 101%
growth (786-0 renal): 16.7%
growth (COLO 205 colon): -29.9% (active)
growth (DU-145 prostate): 33.9%
growth (K-562 leukemia): 10.5%
growth (MALME-3M melanoma): -62.7% (active)
growth (MDA-MB-231 breast): -42.3% (active)
growth (RXF 393 renal): 33.5%
growth (SF-268 CNS): 46.7%
growth (SF-295 CNS): 70.3%
growth (SF-539 CNS): -70.5% (active)
growth (UACC-257 melanoma): 27.3%
growth (M14 melanoma): 8.59% (active)

CC(C)CSc1nc(NCCc2c[nH]c3ccccc23)c(C#N)c(-c2ccccc2)n1
growth (NCI-H23 lung): 76.6%
growth (NCI-H226 lung): 51.3%
growth (NCI-H322M lung): 80.7%
growth (HOP-62 NSCLC): 68.8%
growth (NCI-H460 lung): 12.5%
growth (HOP-92 NSCLC): 61.7%
growth (NCI-H522 lung): 67.6%
growth (A549/ATCC NSCLC): 66.9%
growth (786-0 renal): 47.1%
growth (COLO 205 colon): 50.2%
growth (DU-145 prostate): 66.8%
growth (K-562 leukemia): 20.5%
growth (MALME-3M melanoma): 91.8%
growth (MDA-MB-231 breast): 38.3%
growth (RXF 393 renal): 32.5%
growth (SF-268 CNS): 67.4%
growth (SF-295 CNS): 68.7%
growth (SF-539 CNS): 62.5%
growth (UACC-257 melanoma): 97.4%
growth (M14 melanoma): 74.5%

O=C(/C=C/Nc1ccc(Cl)cc1)c1ccc2c(c1)Nc1ccccc1S2
growth (NCI-H23 lung): 33.1%
growth (NCI-H226 lung): 8.89% (active)
growth (NCI-H322M lung): 59.5%
growth (HOP-62 NSCLC): -27.5% (active)
growth (NCI-H460 lung): 13.3%
growth (HOP-92 NSCLC): 13.6%
growth (NCI-H522 lung): 34.9%
growth (A549/ATCC NSCLC): 43.1%
growth (786-0 renal): -6.27% (active)
growth (COLO 205 colon): 62.5%
growth (DU-145 prostate): 33.5%
growth (K-562 leukemia): 49.2%
growth (MALME-3M melanoma): 50.7%
growth (MDA-MB-231 breast): 26.8%
growth (RXF 393 renal): 14.5%
growth (SF-268 CNS): 42.3%
growth (SF-295 CNS): 23.4%
growth (SF-539 CNS): 8% (active)
growth (UACC-257 melanoma): 74.5%
growth (M14 melanoma): 49.5%

CN(C)c1ccnc(CNCCSC2(c3ccc(C(F)(F)F)cc3)c3ccccc3C=Cc3ccccc32)c1
growth (NCI-H23 lung): -39.1% (active)
growth (NCI-H226 lung): 25.9%
growth (NCI-H322M lung): 42.9%
growth (HOP-62 NSCLC): 17.2%
growth (NCI-H460 lung): -89.4% (active)
growth (HOP-92 NSCLC): -10.1% (active)
growth (NCI-H522 lung): -64.9% (active)
growth (A549/ATCC NSCLC): 2.72% (active)
growth (786-0 renal): -22.4% (active)
growth (COLO 205 colon): -82.3% (active)
growth (DU-145 prostate): 3.69% (active)
growth (K-562 leukemia): -11.1% (active)
growth (MALME-3M melanoma): -89.7% (active)
growth (MDA-MB-231 breast): -48% (active)
growth (RXF 393 renal): -26.7% (active)
growth (SF-268 CNS): 7.1% (active)
growth (SF-295 CNS): -90.6% (active)
growth (SF-539 CNS): -96.8% (active)
growth (UACC-257 melanoma): -20.6% (active)
growth (M14 melanoma): -74.7% (active)

CCOC(=O)COc1c(OC)c(OC)cc2oc(-c3cccc(C(=O)Nc4ccc(Cl)cc4)c3)cc(=O)c12
growth (NCI-H23 lung): 62.9%
growth (NCI-H226 lung): 76.2%
growth (NCI-H322M lung): 108%
growth (HOP-62 NSCLC): 54.9%
growth (NCI-H460 lung): 83.5%
growth (HOP-92 NSCLC): 52.6%
growth (NCI-H522 lung): 46%
growth (A549/ATCC NSCLC): 77%
growth (786-0 renal): 49.5%
growth (COLO 205 colon): 39.8%
growth (DU-145 prostate): 64%
growth (K-562 leukemia): 23.2%
growth (MALME-3M melanoma): 52%
growth (MDA-MB-231 breast): 50.7%
growth (RXF 393 renal): 75.6%
growth (SF-268 CNS): 56.1%
growth (SF-295 CNS): 38.2%
growth (SF-539 CNS): 59.8%
growth (UACC-257 melanoma): 77.2%
growth (M14 melanoma): 33.9%

Cc1ccccc1[C@H]1C(C(=O)c2ccc(Cl)cc2)C2(N[C@@H]1c1ccccc1)C(=O)Nc1ccc(Br)cc12 (stereo not given in full)
growth (NCI-H23 lung): -3.76% (active)
growth (NCI-H226 lung): 25.5%
growth (NCI-H322M lung): 39.4%
growth (HOP-62 NSCLC): 31.6%
growth (NCI-H460 lung): 3.51% (active)
growth (HOP-92 NSCLC): -21.3% (active)
growth (NCI-H522 lung): -17.6% (active)
growth (A549/ATCC NSCLC): 2.73% (active)
growth (786-0 renal): -40.5% (active)
growth (COLO 205 colon): -34.5% (active)
growth (DU-145 prostate): 15%
growth (K-562 leukemia): 1.41% (active)
growth (MALME-3M melanoma): 45.1%
growth (MDA-MB-231 breast): -19.8% (active)
growth (RXF 393 renal): -29% (active)
growth (SF-268 CNS): 31%
growth (SF-295 CNS): 19.3%
growth (SF-539 CNS): 36.9%
growth (UACC-257 melanoma): 37.3%
growth (M14 melanoma): 1.39% (active)

Cc1sc(C(NC(=O)OCCn2c([N+](=O)[O-])cnc2C)C(F)(F)Cl)nc1-c1ccc(OC(F)(F)F)cc1 (stereo not given)
growth (NCI-H23 lung): -92% (active)
growth (NCI-H226 lung): -65.2% (active)
growth (NCI-H322M lung): -92.4% (active)
growth (HOP-62 NSCLC): -89.7% (active)
growth (NCI-H460 lung): -29.2% (active)
growth (HOP-92 NSCLC): -82% (active)
growth (NCI-H522 lung): -86.1% (active)
growth (A549/ATCC NSCLC): -81.3% (active)
growth (786-0 renal): -91.3% (active)
growth (COLO 205 colon): -74.2% (active)
growth (DU-145 prostate): -70.4% (active)
growth (K-562 leukemia): 0.935% (active)
growth (MALME-3M melanoma): -75% (active)
growth (MDA-MB-231 breast): -94.8% (active)
growth (RXF 393 renal): -88.6% (active)
growth (SF-268 CNS): -38.6% (active)
growth (SF-295 CNS): -98.8% (active)
growth (SF-539 CNS): -92.4% (active)
growth (UACC-257 melanoma): -73% (active)
growth (M14 melanoma): -67.5% (active)
